In PubChem BioAssay (NCI):
The panel holds about 83,000 compounds, 20% with a hit somewhere; the sample as a whole holds those more often.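 Each cell line was grown in a 96-well plate and treated with one concentration of compound for 48 hours. Values below 10 were considered active.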 The source made the active and inactive calls.

Key:
Test in all cases: NCI-60 one-dose screen, 48 h (100 = growth as untreated, 0 = no growth, -100 = all killed)
Conditions in all cases: 10 µM unless noted
T-47D breast = system: T-47D breast
BT-549 breast = system: BT-549 breast
MDA-MB-435 melanoma = system: MDA-MB-435 melanoma
MCF7 breast = system: MCF7 breast
HCT-116 colon = system: HCT-116 colon
HCC-2998 colon = system: HCC-2998 colon
KM12 colon = system: KM12 colon
SW-620 colon = system: SW-620 colon

Measured: growth

C=CC(=O)Nc1ccc2ncnc(Nc3cccc(NS(=O)(=O)CCC)c3Cl)c2c1
inactive: T-47D breast 24.5% | BT-549 breast 35.7% | MDA-MB-435 melanoma 26.2% | MCF7 breast 56.2% | HCT-116 colon 67.9% | HCC-2998 colon 93.3% | KM12 colon 78.4%

O=c1c2cccc3c(N4CCOCC4)ccc(c32)c2nc3ccccc3n12
inactive: T-47D breast 38.1% | BT-549 breast 93.8% | MDA-MB-435 melanoma 104% | MCF7 breast 24% | HCT-116 colon 87% | HCC-2998 colon 73.2% | KM12 colon 78.1%

O=C(CNc1ncco1)Nc1ccc(S(=O)(=O)c2ccc(NC(=O)CNc3ncco3)cc2)cc1
active: MDA-MB-435 melanoma 3.01% | HCT-116 colon -80.7%
inactive: T-47D breast 29.3% | BT-549 breast 43.9% | MCF7 breast 18.9% | HCC-2998 colon 76.4% | KM12 colon 94.8%

COc1ccc(C2=NN3C(C2)c2cc(Br)ccc2OC3c2ccncc2)cc1 (stereo not drawn)
inactive: T-47D breast 69.1% | BT-549 breast 76.6% | MDA-MB-435 melanoma 92.4% | MCF7 breast 70.7% | HCT-116 colon 76.8% | HCC-2998 colon 105% | KM12 colon 73%

COc1ccc(-c2cc(-c3ccc(Cl)cc3)c(C#N)c(=O)n2CCCCC(=O)NO)cc1
inactive: T-47D breast 83.2% | BT-549 breast 59.8% | MDA-MB-435 melanoma 91.1% | MCF7 breast 76.7% | HCT-116 colon 62.7% | HCC-2998 colon 84.3% | KM12 colon 86.9%

O=C1C=CC2(O)OC(c3ccccc3)CC(=O)C2=C1O (stereo not drawn)
inactive: T-47D breast 83.6% | BT-549 breast 74% | SW-620 colon 102% | MCF7 breast 86% | HCT-116 colon 82.9% | HCC-2998 colon 101% | KM12 colon 15.9%

COc1ccc(/C=N\NC(=O)c2ccc3nc(-c4ccc(Cl)cc4)[nH]c3c2)cc1
inactive: T-47D breast 23.3% | BT-549 breast 56.9% | SW-620 colon 24.4% | MCF7 breast 16.7% | HCT-116 colon 19% | HCC-2998 colon 51.1% | KM12 colon 17.3%

COc1cc2cc(Oc3ccc(NC(=O)Nc4ccc(F)c(C(F)(F)F)c4)cc3)c(C)nc2cc1OCCN1CCCCC1
active: SW-620 colon -76.2% | MCF7 breast -75% | HCT-116 colon -89.8% | KM12 colon -79.9%
inactive: T-47D breast 78.5% | BT-549 breast 85.3% | HCC-2998 colon 96.9%

COC1CC(O)C2=C(CC3C(/C(C)=C\CC=C(C)C)CCC3(C)O2)C1=O (stereo not drawn)
inactive: T-47D breast 94.9% | BT-549 breast 107% | SW-620 colon 104% | MCF7 breast 99.4% | HCT-116 colon 98.9% | HCC-2998 colon 105% | KM12 colon 107%

COC(=O)CCc1c(/C=C2\N=C(c3ccc[nH]3)C=C2OC)[nH]c(C)c1C(=O)OCc1ccccc1
active: T-47D breast -2.41% | BT-549 breast 1.79% | SW-620 colon 3.31% | MCF7 breast 7.6% | HCT-116 colon -9.83%
inactive: HCC-2998 colon 22.8% | KM12 colon 10.6%

COc1ccc(NC(=O)c2sc3nc(C)c(C(=O)c4ccccc4)cc3c2N)cc1
inactive: T-47D breast 91% | BT-549 breast 113% | SW-620 colon 90.9% | MCF7 breast 88.8% | HCT-116 colon 108% | HCC-2998 colon 103% | KM12 colon 95.3%

CC(C)(C)n1cc(-c2ccnc(NCCNS(=O)(=O)c3ccc(Br)cc3)c2)c(-c2cccc(O)c2)n1
active: T-47D breast 8.09% | SW-620 colon 5.53% | MCF7 breast 8.18% | HCC-2998 colon -17.5%
inactive: BT-549 breast 30.8% | HCT-116 colon 19.7% | KM12 colon 17.3%

Cc1oc2ccc(O)c(CN3CCCCCC3)c2c1C(=O)Nc1ccc(C(F)(F)F)cc1
inactive: T-47D breast 74% | BT-549 breast 78.5% | SW-620 colon 67.4% | MCF7 breast 48.1% | HCT-116 colon 32.7% | HCC-2998 colon 11.2% | KM12 colon 65.5%

COc1ccc(Cn2cc3c(c2)-c2oncc2CC3)cc1
inactive: T-47D breast 51.6% | BT-549 breast 64.3% | SW-620 colon 27.2% | MCF7 breast 35.4% | HCT-116 colon 29.6% | HCC-2998 colon 68.1% | KM12 colon 52.3%

O=C(Nc1ccc(Oc2cccc(F)c2)c(Cl)c1)c1cnccn1
inactive: T-47D breast 38.3% | BT-549 breast 59.9% | SW-620 colon 22.7% | MCF7 breast 17.5% | HCT-116 colon 32% | HCC-2998 colon 56.2% | KM12 colon 30.3%

Nc1ccc(N)c2c1C(=O)c1cccc([N+](=O)[O-])c1C2=O
active: HCC-2998 colon -60.6%
inactive: T-47D breast 38.2% | BT-549 breast 21.6% | SW-620 colon 51.5% | MCF7 breast 16.5% | HCT-116 colon 19.7% | KM12 colon 42%

COc1cc(/C=C/C(=O)c2ccc(-n3cc(CN4CCN(c5cc6c(cc5F)c(=O)c(C(=O)O)cn6C5CC5)CC4)nn3)cc2)cc(OC)c1OC
inactive: T-47D breast 101% | BT-549 breast 92.5% | SW-620 colon 85.9% | MCF7 breast 61.4% | HCT-116 colon 17.3% | HCC-2998 colon 83.3% | KM12 colon 87.1%

Clc1nc(N2CCC[N+]3(CC2)CC[N+]2(CCCNCC2)CC3)nc(N2CCC[N+]3(CC2)CC[N+]2(CCCNCC2)CC3)n1 (stereo not drawn)
inactive: T-47D breast 95% | BT-549 breast 95.1% | SW-620 colon 98.2% | MCF7 breast 91.3% | HCT-116 colon 87% | HCC-2998 colon 97.9% | KM12 colon 94.4%

Cc1cccc(C)c1NC(=O)Nc1ccccc1
inactive: T-47D breast 109% | BT-549 breast 116% | SW-620 colon 54.1% | MCF7 breast 53.4% | HCT-116 colon 61.9% | HCC-2998 colon 99.6% | KM12 colon 102%

COc1cc(/C=C2\C(=O)N(CCOc3cc(O)c4c(=O)cc(-c5ccccc5)oc4c3)c3ccccc32)cc(OC)c1O
inactive: T-47D breast 65.4% | BT-549 breast 51% | SW-620 colon 22.2% | MCF7 breast 31% | HCT-116 colon 28.2% | HCC-2998 colon 80% | KM12 colon 51.2%

COc1cc2c(cc1-c1c(C)noc1C)ncc1nc(C3CCOCC3)n(C3CCC(OC(F)F)CC3)c12 (stereo not drawn)
inactive: T-47D breast 11.3% | BT-549 breast 77.1% | SW-620 colon 76.3% | MCF7 breast 18.5% | HCT-116 colon 66.1% | HCC-2998 colon 56.5% | KM12 colon 44.3%

C=C(C)Cn1c(SCC(=O)c2cccs2)nc2sc3c(c2c1=O)CCCC3
inactive: T-47D breast 58.7% | BT-549 breast 81.2% | SW-620 colon 38.6% | MCF7 breast 46.7% | HCT-116 colon 29.3% | HCC-2998 colon 76.1% | KM12 colon 42.9%

Cc1ccc(-c2nc(C#N)c(S(=O)(=O)n3nc(C)cc3N)o2)cc1
inactive: T-47D breast 55.2% | BT-549 breast 80.4% | SW-620 colon 15% | MCF7 breast 88.2% | HCT-116 colon 65.5% | HCC-2998 colon 110% | KM12 colon 92.8%

COc1ccc(C(=O)/C=C/Nc2cc(-c3ccccc3)nn2-c2ccccc2)cc1
inactive: T-47D breast 82% | BT-549 breast 103% | SW-620 colon 84.2% | MCF7 breast 87.9% | HCT-116 colon 85.9% | HCC-2998 colon 99.4% | KM12 colon 99.9%

C/C=C(/C)C(=O)O[C@@H]1CC(C)(C)CC2C34OC(=O)[C@@]21CC[C@@]3(C)[C@]1(C)CCC2C(C)(C)C(=O)CC[C@]2(C)C1C[C@@H]4O (stereo partly drawn)
inactive: T-47D breast 46.8% | BT-549 breast 43.3% | SW-620 colon 38.8% | MCF7 breast 66.7% | HCT-116 colon 29.5% | HCC-2998 colon 73.1% | KM12 colon 51.5%

CCCCCCCCCCCCCC[n+]1ccc2c(C)c3c(c(C)c2c1)c1cc(O)ccc1n3CC
active: T-47D breast -25.5% | BT-549 breast -74.3% | SW-620 colon -72.2% | MCF7 breast -70.3% | HCT-116 colon -79.4% | HCC-2998 colon -64.6% | KM12 colon -67.3%

COC(=O)[C@@H](Cc1c[nH]c2ccccc12)NC[C@@H](O)CN1C(=O)/C(=C\c2cc(OC)c(OC)c(OC)c2)c2ccccc21
inactive: T-47D breast 54.5% | BT-549 breast 68.4% | SW-620 colon 77.3% | MCF7 breast 34.2% | HCT-116 colon 66% | HCC-2998 colon 75.2% | KM12 colon 60.4%

FC(F)(F)c1cccc(-c2nnn(Cc3cc(-c4cccc(Cl)c4)no3)n2)c1
inactive: T-47D breast 108% | BT-549 breast 97.7% | SW-620 colon 106% | MCF7 breast 99.1% | HCT-116 colon 96.7% | HCC-2998 colon 103% | KM12 colon 102%

O=C(Nc1ccc(Cl)cc1)C1=NCCCCN1
inactive: T-47D breast 68.6% | BT-549 breast 91.3% | SW-620 colon 63.8% | MCF7 breast 81.5% | HCT-116 colon 80% | HCC-2998 colon 96.2% | KM12 colon 71.2%

COc1ccc(-c2nc(SCCC(C)C)nc(N/N=C(/C)c3ccc(N)cc3)c2C#N)cc1
inactive: T-47D breast 85% | BT-549 breast 96.7% | SW-620 colon 95.2% | MCF7 breast 86.1% | HCT-116 colon 94.3% | HCC-2998 colon 97.4% | KM12 colon 92.1%

COc1cc(/C=C2\CN(S(=O)(=O)c3ccc(C)cc3)C/C(=C\c3cc(CN4CCCC4)c(O)c(OC)c3)C2=O)cc(CN2CCCC2)c1O
inactive: T-47D breast 40% | BT-549 breast 12.7%
active: SW-620 colon -68.1% | MCF7 breast -25.5% | HCT-116 colon -91.7% | HCC-2998 colon -89.5% | KM12 colon -63.9%

CCN1CCN(c2nc(NNC(=O)c3ccc(OC)cc3)nc(N3CCN(C(c4ccccc4)c4ccccc4)CC3)n2)CC1
inactive: T-47D breast 43.4% | BT-549 breast 81.1% | SW-620 colon 32.4% | MCF7 breast 15.9% | HCT-116 colon 20.8% | HCC-2998 colon 21.3% | KM12 colon 36.9%

CCCCC#Cc1c(I)n(C2OC(CO[Si](C)(C)C(C)(C)C)C3OC(C)(C)OC32)c(=O)[nH]c1=O (stereo not drawn)
active: HCC-2998 colon -19.8%
inactive: T-47D breast 12.3% | BT-549 breast 99.2% | SW-620 colon 47.6% | MCF7 breast 62.4% | HCT-116 colon 50.2% | KM12 colon 109%

Fc1ccc(/C=C/c2cc(/C=C/c3ccc(F)cc3)n(-c3cc(F)cc(F)c3)n2)cc1
inactive: T-47D breast 80.2% | BT-549 breast 97.6% | SW-620 colon 104% | MCF7 breast 89% | HCT-116 colon 84.5% | HCC-2998 colon 93.4% | KM12 colon 105%
